PubChem BioAssay AID743126 (The Scripps Research Institute Molecular Screening Center, 2013)
In all, about 370,000 compounds went through this assay and about 2,100 (0.57%) were called active. The entries come from a sample that favours actives as a whole. Values without a mark were called inactive.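 The calls were made as follows: active = inhibition above mean plus 3 SD of compounds lying within the high and low control bounds (cut at about 19% in these data); inactive = the rest.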

Each compound was assayed against Group 3 secretory phospholipase A2 (Homo sapiens) (UniProt Q9NZ20) (assay: human group III sPLA2 inhibitors, primary screen, biochemical, QFRET, BODIPY PC-A2 liposome substrate (AID 743126;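 also: 0% = median of test compound wells and 100% = no enzyme DMSO wells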)). Details: QFRET BODIPY PC-A2 liposome hydrolysis, fluorescence; at 12.2 µM; hits give high values.
Sequence of Group 3 secretory phospholipase A2 (Homo sapiens) (Q9NZ20 whole entry, looked up): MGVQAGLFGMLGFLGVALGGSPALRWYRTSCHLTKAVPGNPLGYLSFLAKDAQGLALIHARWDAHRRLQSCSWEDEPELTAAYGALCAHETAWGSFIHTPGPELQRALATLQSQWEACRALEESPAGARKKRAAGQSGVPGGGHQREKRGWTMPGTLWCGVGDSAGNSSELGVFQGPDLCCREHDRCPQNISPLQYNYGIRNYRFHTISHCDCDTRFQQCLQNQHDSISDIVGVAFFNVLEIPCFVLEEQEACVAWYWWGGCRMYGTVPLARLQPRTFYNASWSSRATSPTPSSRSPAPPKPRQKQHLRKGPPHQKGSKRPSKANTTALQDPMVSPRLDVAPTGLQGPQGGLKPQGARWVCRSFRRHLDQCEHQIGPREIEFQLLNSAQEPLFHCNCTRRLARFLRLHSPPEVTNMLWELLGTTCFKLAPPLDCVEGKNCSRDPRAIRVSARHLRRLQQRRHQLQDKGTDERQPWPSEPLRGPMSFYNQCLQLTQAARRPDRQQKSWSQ

Structure (SMILES) | inhibition
COc1ccc2c(C(C)c3ccc(N)cc3)cn(C)c2c1 (stereo not drawn) | 9.83%
Cc1nnc(SCCCn2c(N3CCCCC3)nc3c2c(=O)[nH]c(=O)n3C)s1 | -3.33%
CC(NC(=O)COC(=O)C1CCN(S(=O)(=O)c2ccccc2C(F)(F)F)CC1)c1ccccc1 (stereo not drawn) | -13.3%
COC(=O)[C@H](C(C)C)N(CCc1cn(Cc2ccccc2)nn1)S(=O)(=O)c1ccc(F)cc1Br | -2.33%
O=C(NCCC1=CCCCC1)C1CCN(S(=O)(=O)c2ccc(Cl)s2)CC1 | -2.99%
CC(C)(C)c1cc2cccnc2n1Cc1ccccc1 | 8.03%
CCOC(=O)NC(=O)/C(C#N)=C\c1ccccc1 | 22.2% (active)
C=CCN(Cc1ccc2c(c1)OCO2)C(C#CC1CC1)C(C)(C)C (stereo not drawn) | 7.02%
O=C1CC(c2ccc3c(c2)OCO3)N=C2N(CC3CC3)C/C(=C/c3ccccc3)N12 (stereo not drawn) | -10.4%
O=C(CCl)NC1CCCCN(Cc2cccc(C(F)(F)F)c2)C1=O (stereo not drawn) | 7.99%
CC(C)CC(=O)NC(=S)NNC(=O)c1cccc([N+](=O)[O-])c1 | 24.2% (active)
O=C(CN1CCCc2ccccc21)NCc1ccc(F)cc1 | 7.05%
O=C(C1CCN(S(=O)(=O)c2ccccc2)CC1)N1CCN(C2CCCCC2)CC1 | 8.19%
Fc1ccc2nc(COCc3nc4ccc(F)cc4[nH]3)[nH]c2c1 | -3%
Cc1ccc(C2Nc3ccccc3C(=O)N2CCN2CCNC2=O)cc1 (stereo not drawn) | 19.3% (active)
CN1C(=O)c2cc(NS(C)(=O)=O)ccc2OC[C@@H]2O[C@@H](CC(=O)NCc3ccc(-c4ccccc4)cc3)CC[C@H]21 | -2%
CN1C[C@]2(C=C3CCCCC3n3c(=O)n(-c4ccccc4)c(=O)n32)N=C1NC(=O)c1ccccc1 (stereo partly drawn) | -6.07%
CCCCn1c(N)c(N(CCOC)C(=O)c2sc3ccccc3c2Cl)c(=O)[nH]c1=O | 5.32%
Cc1cc2cc(CNC(=O)c3cccs3)ccc2[nH]1 | 1.16%
CCOC(=O)C(=Cc1ccccc1)C(=O)c1ccccc1 | 8.51%
COC(CNC(=O)[C@H](Cc1ccccc1)NC1(C(=O)NC2CCCCC2)CCCCC1)OC | -3.08%
Cc1cc(NCCc2c[nH]c3ccccc23)ccc1Oc1cccnc1 | 24.1% (active)
NC[C@H](Cc1ccccc1)NCCc1cc(C(F)(F)F)cc(C(F)(F)F)c1 | 21.8% (active)
Cc1ccc(CN2CCCCC(NC(=O)C3CCCCC3)C2=O)cc1 (stereo not drawn) | 2.08%
O=C(Nc1cccc(F)c1)c1cc(-c2ccco2)nc2ccccc12 | 23.6% (active)
C=CCn1c(SCC(N)=O)nnc1-c1ccccc1OC | 6.66%
CCOc1ccc(Br)cc1S(=O)(=O)N1CCC(C(=O)O)CC1 | 5.01%

Structure (SMILES) | inhibition
N#CCC[C@H]1CC[C@]2(CCCN(Cc3ccc(Cl)cc3)C2)O1 | 5.78%
CC(=O)N1CCN(c2ccccc2NC(=S)NC(=O)c2cc3ccccc3o2)CC1 | 3.86%
O=C(NC1CCC1)c1ccc(C#CC2CC2)cn1 | 8.79%
CCOC(=O)[C@]12CCCC=C1N(Cc1ccc(OC)cc1)C(=O)[C@@H]2CC(=O)N1CCOCC1 | 3.77%
O=C(NCCc1c[nH]c2ccccc12)OCc1cn(-c2c(F)cccc2F)nn1 | -62.2%
Cc1cccc(-n2cnc(C(=O)NNC(=S)Nc3ccccc3)c2)n1 | 38.5% (active)
CCc1cc(C(c2ccccc2OC)N2CCOCC2)c(NC(=O)c2ccccc2)s1 (stereo not drawn) | -10.3%
CCOC(=O)CNC(=O)/C=C/c1c(Cl)cccc1Cl | -5.13%
CCOC(=O)C1CCN(C(=O)C(C)(C)NC(=O)Nc2ccc(F)c(F)c2)CC1 | 1.05%
CCOC(=O)C1(Cc2ccccc2)CCN(Cc2cn(C(C)=O)c3ccccc23)CC1 | -23.2%
COC(=O)[C@]12C[C@H](CC(=O)NCc3cccc4ccccc34)C(=O)N(CCc3ccc(OC)c(OC)c3)C1=C[C@H](C1CCCC1)O[C@@H]2C | -20.3%
O=C(/C=C/c1c(Cl)cccc1Cl)NCc1ccccc1 | 20% (active)
Cc1nnc(Sc2nc3c(c(=O)[nH]c(=O)n3C)n2Cc2ccccc2)s1 | 19.7% (active)
Cc1ccc(S(=O)(=O)N2CCOCC2)cc1C(=O)Nc1ccccc1N1CCCC1 | 1.07%
COC(=O)c1ccccc1-n1cc(COC(=O)NCCc2ccccc2)nn1 | 6.94%
CC(c1ccc(N)cc1)c1cn(C)c2ccccc12 (stereo not drawn) | 13.1%
O=C(NN1C(=O)C2C3C=CC(C3)C2C1=O)c1ccco1 (stereo not drawn) | 22.3% (active)
C=CCN1C(=O)[C@@H](CC(=O)NCC2CCCCC2)[C@]2(C(=O)OC)CCCCC=C12 | -6.71%
COc1cc(OC)cc(C2=Cc3ccccc3C(CC(=O)c3ccco3)N2c2ccc(-c3cnc(OC)nc3)cc2)c1 (stereo not drawn) | 20.3% (active)
CC(=O)Nc1ccc(Oc2ccc3c(c2)C(=O)NC3=O)cc1 | 1.41%
COC(=O)[C@@]12CCCCC3=C1N(CCC3)C(=O)[C@H]2CC(=O)NCc1cccc2ccccc12 | -12%
NC(=O)C1(Nc2ccc(-c3ccccc3)cc2)CCCC1 | 0.79%
Cc1ccc(C(=O)NC23CC4CC(CC(C4)C2)C3)c(Cl)c1 | 15.2%
COc1ccc(N2CCN(CCNS(=O)(=O)c3ccc([N+](=O)[O-])cc3)CC2)cc1 | -4.09%
COC(=O)C1CN(Cc2cn(Cc3ccc(F)cc3)nn2)CCS(=O)(=O)N1Cc1ccc(Cl)cc1 (stereo not drawn) | -11.8%
COc1ccccc1C(=O)CSc1nnc(-c2ccccn2)n1-c1ccccc1 | -16.8%
